Source: PubChem
An excerpt weighted towards active compounds, which were near 3.9% of everything screened.
D1 potentiator – potentiators of human D1 dopamine receptor; HEK293 TREx D1 cells, calcium flux, dopamine EC20 potentiation; potentiation, % at 10 µM; 360,000 compounds, 0.036% hits; AID 504651; in the data active means potentiation above about 30%; further: 0% is about no effect
Target sequence (P21728 whole entry, looked up): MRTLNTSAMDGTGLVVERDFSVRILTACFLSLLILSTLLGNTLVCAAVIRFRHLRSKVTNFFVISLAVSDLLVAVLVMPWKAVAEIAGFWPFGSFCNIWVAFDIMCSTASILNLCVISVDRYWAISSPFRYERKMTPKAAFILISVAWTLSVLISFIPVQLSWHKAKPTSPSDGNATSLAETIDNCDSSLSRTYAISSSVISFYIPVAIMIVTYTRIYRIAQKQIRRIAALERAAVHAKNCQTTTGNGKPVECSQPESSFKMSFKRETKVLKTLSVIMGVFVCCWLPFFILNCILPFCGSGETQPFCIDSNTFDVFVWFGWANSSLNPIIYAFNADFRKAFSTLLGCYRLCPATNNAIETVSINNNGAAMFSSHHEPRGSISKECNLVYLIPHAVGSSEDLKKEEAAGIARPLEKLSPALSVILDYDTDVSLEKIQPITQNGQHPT
GALK inhibitor – blocks human galactokinase activity; P51570; Purified GALK, Kinase-Glo residual ATP luminescence; Potency, µM (highest dose often 57.5 µM), for the others: at the top dose activity change, negative = inhibition, hits mostly inhibitors; 270,000 compounds, 0.007% hits; further: potency means the concentration at half of the fitted maximal effect; on the % scale 0 is the no-effect control and ±100 the full control effect
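GALK at 5 nM final was combined with compound, 35 uM ATP and 100 uM galactose in HEPES pH8.0 with MgCl2 and DTT. The reaction ran one hour at room temperature before luminescent ATP detection.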
D1 agonist – human D1 receptor agonism; P21728; HEK293 T-REx D1 cells, calcium flux, agonist mode; activation, % at 2 µM; 360,000 compounds, 1% hits; AID 504660; in the data active means activation above about 30%; further: 0% is about no effect
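Inducible HEK293 T-REx D1 cells, force-coupled to calcium signalling, were plated at 4000 cells/well with tetracycline and held overnight at 30 C. After no-wash calcium dye loading, compound-evoked calcium rise over 180 s flagged agonists.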
D1 antagonist – blocks dopamine activation of the human D1 receptor; HEK293 TREx D1 cells, calcium flux, dopamine EC80; active compounds read low; 360,000 compounds, 3.2% hits; P21728; activity change, negative = inhibition, % at 10 µM; in the data active means activity change below about -30%; further: on the % scale 0 is the no-effect control and ±100 the full control effect
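Calcium flux readout: force-coupled, inducible Hek293 Trex D1 line, cells induced overnight at 30 C with tetracycline, dye-loaded 30–90 min at RT. Antagonism scored against EC80 dopamine challenge given 180 s after compound.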
USP2a inh – blocks human ubiquitin-specific protease USP2a; O75604; USP2 core, Ub-CHOP2 coupled fluorogenic reporter, 485/531; Potency, µM (top dose mostly 38.3 µM), for the others: at the highest dose activity change, negative = inhibition, hits mostly inhibitors; 330,000 compounds, 0.01% hits; AID 463254;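 further: potency means the concentration at half of the fitted maximal effect; plate controls were DMSO wells for no effect and full inhibition by NEM control for full effect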
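Deubiquitinase activity read as fluorescence (485/531 nm) after Ub-CHOP2 cleavage activates the enterokinase reporter on its substrate; USP2 core 10nM, Ub-CHOP2 and substrate 25nM each, 30min compound preincubation then 60min RT; data normalized to NEM, curves fitted.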
Eya2 inh – Eya2 (human) phosphatase inhibition | recombinant Eya2, OMFP fluorescence dephosphorylation (OMFP is methylfluorescein phosphate) | Potency, µM (doses to about 76.9 µM), without a hit: top-dose activity, negative = inhibition, most hits filed as inhibitors | 330,000 compounds, 0.006% hits; further: potency means the concentration at half of the fitted maximal effect; on the % scale 0 is the no-effect control and ±100 the full control effect
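Eya2 protein (added as 0.2 uM solution) was preincubated with compound for 10 min at ambient temperature in 50 mM HEPES pH 7.5, 50 mM NaCl, 5 uM MgCl2, 0.05% BSA, 1 mM DTT. OMFP (added at 50 uM) then reacted 10 min; fluorescence read at 485/525 nm.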
* = called active by the depositor; x = not tested or not shown; ! = repeats disagree. Unless noted, the call rests on the fitted dose curve; in most records, active means well fitted inhibition curve with a large enough effect; inconclusive means small, poorly fitted or top-dose-only effect, or effect the other way; inactive means flat fitted curve, though single readings scatter.

SMILES	D1 potentiator	GALK inhibitor	D1 agonist	D1 antagonist	USP2a inh	Eya2 inh
O=C(CSc1nc2ccccc2n1Cc1ccc(F)cc1)N1CCN(c2ccc(F)cc2)CC1	1	x	3	6	x	x
CCOC(=O)c1ccc(CNC(=O)C2CCC(=O)N(CCc3ccccc3)C2)o1 (configuration not stated)	-14	-9%	3	-11	3%	-4%
CC(C)(C)c1ccc(CSc2nc3c(c(=O)[nH]2)CCCC3)cc1	-3	x	4	-5	x	x
CCn1ncc(C2=NOC(C(=O)Nc3cccc(C(C)=O)c3)C2)c1C (configuration not stated)	-3	0%	12	-32*	1%	-12%
Cc1nc2ncnn2c(C)c1CCC(=O)N1CCN(c2ccccc2)CC1	-3	x	-1	19	x	x
FC(F)(F)c1ccccc1NC(=S)Nc1ccccc1	1	3%	0	-35*	0%	3%
CN1CCN(c2ncnc3c2cnn3-c2ccc(Cl)cc2)CC1	-8	2%	15	-54*	3%	15%
CC1CCCCC12NC(=O)N(CC(=O)Nc1cccc(S(=O)(=O)N3CCCCC3)c1)C2=O (configuration not stated)	1	x	2	-53*	1%	13%
COc1ccc(-c2cc(C(=O)NCc3ccc(F)cc3)c3c(-c4ccc(F)cc4)[nH]nc3n2)cc1OC	1	x	-1	-2	x	x
CCN(CC)S(=O)(=O)c1ccc2c(c1)N(CC(=O)Nc1c(C)cc(C)cc1C)C(=O)C1CCCN21 (configuration not stated)	0	x	2	11	x	x
CCOc1ccc(CN2CCN(c3cc(C)nc4c5c(C)cc(C)nc5nn34)CC2)cc1	-4	-1%	1	7	2%	1%
Cc1ccc(C)c(Cn2nnc(C(=O)Nc3ccc4c(c3)OCCO4)c2N)c1	6	x	50*	-4	2%	-33%
O=C(CCn1c(=O)c2cccn2c2cccnc21)N1CCN(c2ccc(F)cc2)CC1	0	x	2	-6	x	x
Cc1ccc(-c2onc(C)c2C)cc1S(=O)(=O)Nc1cccc(Cl)c1C	-6	x	2	-39*	x	x
COc1cc(CC(=O)OCC(=O)c2ccc[nH]2)cc(OC)c1OC	x	x	x	x	4%	-35%
CCOC(=O)c1cccc(NC(=O)CCc2nc(-c3ccccc3F)no2)c1	-2	6%	10	1	3%	-3%
CCOC(=O)N1CCc2c(sc3c2c(=O)n(-c2ccc(F)cc2)c(=O)n3CC(=O)c2ccc(Cl)cc2)C1	-5	x	17	-7	x	x
COc1ccc(F)cc1CN1CCN(CC(=O)Nc2ccccc2C(=O)NC2CC2)CC1	-7	x	1	-37*	-1%	9%
CN1C(=O)C(N=Nc2ccccc2C(=O)O)N(C)C1=S (configuration not stated)	3	3%	46*	2	0%	-5%
COc1ccc(N2CC3=C(C2=O)C(c2ccc(Br)cc2)NC(=O)N3C)cc1 (configuration not stated)	-5	x	-1	-1	x	x
O=C(c1ccc2c(c1)N(Cc1c(F)cccc1Cl)C(=O)c1ccccc1S2)N1CCCC1	5	x	1	-14	x	x
Cc1ccc([N+](=O)[O-])cc1NC(=O)CCSc1ccc(Cl)cc1	-9	0%	34*	-42*	-2%	-20%
Cn1cc(CN2CCC(C(O)c3cccs3)CC2)c(-c2cccc(Cl)c2)n1 (configuration not stated)	-6	7%	41*	-18	-1%	4%
CC1(NC(=O)c2cccc(S(=O)(=O)N3CCCc4ccccc43)c2)CCS(=O)(=O)C1 (configuration not stated)	3	x	1	-83*	-5%	-8%
O=C(CSc1nnc(CNC(=O)c2ccccc2)o1)c1ccc(Cl)cc1	-7	-5%	13	-43*	-3%	4%
COC(=O)c1cccc(CN2C(=O)SC(Nc3ccc(C)cc3)C2=O)c1 (configuration not stated)	1	4%	2	-3	-6%	-16%
